# Laboratory results reported in PubChem BioAssay AID618 (Sanford-Burnham Center for Chemical Genomics, 2007).
# Hit rate of the full screen: of about 87,000 compounds, about 540 (0.62%) were called active. The rule behind the calls is not given here. The full list was thinned out, with actives kept by preference. Measured potencies and affinities stand elsewhere.
# Test: inhibitors of MT1-MMP promoter transcription, cell-based, luciferase reporter, luminescence (AID 618);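 note: actives suppress MT1-MMP promoter-driven transcription so potencies describe inhibitors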
# Conditions: MT1-MMP promoter luciferase reporter cells
row,SMILES,outcome
1,Cc1onc(-c2ccccc2)c1C(=O)Nc1ccccc1N1CCOCC1,inactive
2,Cc1nc2cc(NC(=O)N3c4ccccc4CC3C)ccc2o1 (centres undefined),inactive
3,CCOc1ccccc1C1CC(=O)NC2=C1C(=O)CCC2 (centres undefined),inactive
4,O=C(CSc1nnc(Cc2ccccc2)o1)NC1CCCCC1,inactive
5,CCOC(=O)c1oc2ccccc2c1CSc1nnnn1-c1ccc(C)cc1,inactive
6,C=CCOc1cccc(C2C(C(=O)c3ccco3)=C(O)C(=O)N2CCN2CCOCC2)c1 (centres undefined),inactive
7,O=C(NC1CC1)c1ccc(-c2nc3ccccc3s2)s1,active
8,Brc1ccc(-c2nc(-c3ccccc3)no2)o1,inactive
9,C/C=C/COC(=O)c1[nH]c2c(c1C)C(=O)CC(c1ccc(N(C)C)cc1)C2 (centres undefined),inactive
10,Cc1nc2ccc3nc(NC(=O)C4COc5ccccc5O4)sc3c2s1 (centres undefined),inactive
11,COc1ccc(NS(=O)(=O)Cc2ccccc2Cl)cn1,inactive
12,Cc1cc(C)nc(N2CCN(c3nc(C)nc4c3oc3ccccc34)CC2)n1,inactive
13,CN(C)c1ccc(N/C=C/C(=O)c2ccccc2)cc1,active
14,Nc1nonc1C(=O)NCCNCc1cc(Br)ccc1OCc1ccc(F)cc1,inactive
15,Cn1c(=O)c2c(nc(NCc3cccnc3)n2Cc2cccc(C(F)(F)F)c2)n(C)c1=O,inactive
16,O=C(Oc1ccc(Br)cc1)c1cncc(Br)c1,inactive
17,COc1ccc(CCN2CCC(Nc3nc4ccccc4n3Cc3ccc(F)cc3)CC2)cc1,active
18,Cn1c(NC(=O)CC(C)(C)C)cc(=O)n(C)c1=O,inactive
19,Cc1cccc(N2CCN(C(=O)c3cc4c(=O)n(C)c5ccccc5c4n3C)CC2)c1C,inactive
20,COc1cccc(C(=O)Nc2ccc(NC(C)=O)cn2)c1,inactive
21,Fc1ccc(-c2nnc(NC3=NCCCCC3)o2)cc1,active
22,Cc1nc2ccc(N)cc2s1,inactive
23,COc1ccc(NC(=O)CSc2nnc(-c3cccnc3)o2)cc1,inactive

row,SMILES,outcome
1,Cc1ccc(Nc2nc(N3CCOCC3)c3ccccc3n2)cc1,inactive
2,O=C(O)c1ccc(COc2ccc(CO)cc2Cl)cc1,inactive
3,O=c1c2ccccc2nc2c3ccccc3c3nncn3n12,inactive
4,CC(C)N(Cc1nc(-c2ccc(Cl)cc2)no1)C(=O)CN(C)S(=O)(=O)c1ccc(Cl)cc1,inactive
5,Cc1ccc(-c2cc(C(=O)N/N=C/c3ccco3)[nH]n2)cc1,inactive
6,CCOC(=O)CCn1c(=O)c2c(nc(Br)n2Cc2ccccc2)n(C)c1=O,inactive
7,COc1ccccc1C(=O)Nc1ccc2c(c1)nc1n2CCSC1,inactive
8,COc1ccc(C(=O)Nn2cnnc2)c(OC)c1,inactive
9,Cc1nc2sc(C(c3cccs3)N3CCN(c4cccc(Cl)c4)CC3)c(O)n2n1 (centres undefined),inactive
10,CCOC(=O)c1ccc(CC(=O)c2oc3cc(O)ccc3c2C)o1,inactive
11,Cc1nc2cc(NC(=O)N3c4ccccc4CC3C)ccc2n1C (centres undefined),active
12,COc1ccc(N=C2SCC(=O)N2c2ccc(OC)cc2)cc1,inactive
13,COCC(C)Nc1ncnc2c1cnn2-c1ccc(Cl)cc1 (centres undefined),inactive
14,COCCCN1C(=O)C(=O)/C(=C(/O)c2ccc(OC(C)C)cc2)C1c1cccnc1 (centres undefined),inactive
15,O=C(N1CCOCC1)N1CCN(c2ccccn2)CC1,inactive
16,O=C(Cc1ccc(Br)cc1)OCC(=O)c1ccc2c(c1)OCCO2,inactive
17,COc1ccc(NC(=O)N2c3ccccc3CC2C)cc1OC (centres undefined),inactive
18,COc1ccccc1N1CCN(C(=O)CN(c2cc(C)cc(C)c2)S(C)(=O)=O)CC1,inactive
19,N#Cc1nc(-c2ccco2)oc1N1CCN(c2cccc(Cl)c2)CC1,inactive
20,Cc1cc(C)cc(C(=O)N2CC(=O)Nc3ccccc32)c1,active
21,CSc1ccccc1C(=O)Nc1nccs1,inactive
22,Cn1c(-n2c(-c3ccco3)nc3ccccc3c2=O)nc2ccccc21,inactive
23,O=C(Nc1nc2ccc(Cl)cc2s1)c1ccco1,inactive

row,SMILES,outcome
1,Cc1ccc(-n2nc3c(c2NC(=O)c2ccc(OC(C)C)cc2)CS(=O)C3)cc1 (centres undefined),inactive
2,CCCC1=Nc2cc(C(=O)NCCCOCC)ccc2Sc2ccccc21,active
3,CCn1nc(C(=O)NC2=NCCS2)c2ccccc2c1=O,inactive
4,CCc1ccc(OCc2ccc(C(=O)NCc3ccccn3)o2)cc1,inactive
5,O=C(NCCN1CCOCC1)c1ccc(F)cc1,inactive
6,CCOC(=O)Cc1csc(SCC(=O)Nc2sc3c(c2C(N)=O)CCC3)n1,inactive
7,COc1ccc(/C(C)=N\n2cnnc2)cc1,inactive
8,Cc1ccc(C2/C(=C(\O)c3ccc4c(c3)OCCO4)C(=O)C(=O)N2CCCN(C)C)o1 (centres undefined),inactive
9,O=C1c2ccccc2S(=O)(=O)N1Cc1cc(=O)n2ccsc2n1,inactive
10,CN1Cc2cc(C(=O)c3cc(Cl)cc(CSc4ncccn4)c3O)cnc2NC1=O,active
11,NC(=O)C1CCN(C(=O)c2cc3ccccn3n2)CC1,inactive
12,Nc1nnnn1/N=C/c1cccc(OCc2ccccc2Cl)c1,inactive
13,Cc1cc2ccccc2c(=O)n1CC(=O)Nc1ccc2c(c1)OCCO2,inactive
14,COc1ccc(CCNC(=O)CSc2nnc(-c3ccc(F)cc3)o2)cc1OC,inactive
15,COc1ccc(Cc2nnc3n2N=C(c2cc4ccccc4o2)CS3)cc1OC,inactive
16,Cc1sc(NC(=O)c2ccccc2)c(C(=O)NC(C)C)c1C,inactive
17,CCOc1ccc(S(=O)(=O)N(C)c2ccc(OCC(=O)N3CCOCC3)cc2)cc1,inactive
18,C=CCn1c(C)cc(C(=O)CSc2n[nH]c(N)n2)c1C,inactive
19,O=C(c1ccccc1F)N1CCN(c2cccc(C(F)(F)F)c2)CC1,inactive
20,Cc1cc2ncn(CC(O)COC3CCCCC3)c2cc1C (centres undefined),inactive
21,COc1ccc2cc(C#N)c(SCC(=O)N3CCCC3)nc2c1,inactive
22,COc1ccc(OC)c(NC(=O)c2ccc(NS(=O)(=O)c3c(C)noc3C)cc2)c1,inactive
23,CCOC(=O)N1CCN(C(=O)CN(C2CCCCC2)S(=O)(=O)c2ccc(Cl)cc2)CC1,inactive

row,SMILES,outcome
1,C=CCn1c(SCC(=C)C)nc2c1c(=O)[nH]c(=O)n2C,inactive
2,Nc1ccc2nn(-c3cccc4ccccc34)nc2c1,inactive
3,COc1ccc(-c2noc(-c3ccccc3-c3ccccc3)n2)cc1,inactive
4,COc1ccc(CC(C(=O)Nc2cc(C)ccc2C)/C(N)=N/O)cc1 (centres undefined),inactive
5,O=C(OCn1ncc(Br)c(Br)c1=O)c1c(F)cccc1F,active
6,C=C(C)c1cccc(C(C)(C)NC(=O)N2CCN(CC(N)=O)CC2)c1,inactive
7,COc1ccc(C(=O)Nc2nc3ccccc3[nH]2)cc1OC,inactive
8,OC(CCN1CCCC1)(c1ccccc1)C1CCCCC1 (centres undefined),inactive
9,CC(C)C(=O)N(Cc1cc2ccccc2[nH]c1=O)C(C)C,inactive
10,Cc1noc(C)c1CSc1nc2ccccc2c(=O)n1-c1ccc(Cl)cc1,inactive
11,COc1ccc(S(=O)(=O)Cc2ccc(C(=O)N3CCN(c4cccc(C)c4)C(C)C3)o2)cc1 (centres undefined),active
12,Fc1ccc(-c2nc3n(n2)Cc2ccccc2-3)cc1,active
13,O=C(c1cccs1)N1CCc2ccccc21,inactive
14,O=C(c1ccc(CS(=O)(=O)c2ccccc2)o1)N1CCOCC1,inactive
15,COc1ccc(C(=O)NCCCN2CCCC2=O)cc1,inactive
16,CC(C)(C)C(=O)Nc1ccc(-c2cn3ccsc3n2)cc1,active
17,C=CCn1c(/N=C/c2ccc(N(C)C)cc2)nc2ccccc21,inactive
18,CN(C)c1cccc(C(=O)n2cc(C(=O)c3cc(F)ccc3O)cn2)c1,inactive
19,COc1cc(C2C(C#N)=C(C)NC3=C2C(=O)CC(C)(C)C3)cc(OC)c1O (centres undefined),inactive
20,CC1=CC(=O)C=C(C)C1=NOS(=O)(=O)c1ccccc1,active
21,O=C1CSC(=NC2CCCCC2)N1,inactive
22,O=C(COC(=O)c1cccs1)c1ccccc1,inactive
23,COc1cccc(NC(=O)CSc2nnc(-c3ccoc3C)n2CC2CCCO2)c1 (centres undefined),inactive

row,SMILES,outcome
1,O=C(CCS(=O)(=O)c1cccs1)N1CCCC1,inactive
2,CCOC(=O)CSC1=C(C#N)C(c2ccc(Cl)cc2)CC(=O)N1 (centres undefined),inactive
3,Cc1cc(C)n(C(=O)CN2C(=O)c3ccccc3C2=O)n1,inactive
4,O=C(Nc1ccc2c(c1)OCCO2)c1cccnc1,inactive
5,CC(=O)Nc1ccc(S(=O)(=O)N2CCC(c3nc4ccc(C)cc4[nH]3)CC2)cc1,inactive
6,CCCOc1ccc2nc(NC(=O)OC)[nH]c2c1,inactive
7,Cc1csc(NC(=O)c2cc3c(s2)CCCCC3)n1,inactive
8,CN=c1scc(C)n1/N=C/c1ccc(O)cc1O,active
9,CCOc1c(S(=O)(=O)N2CCCC2)ccc(Cl)c1Cl,inactive
10,c1ccc(-c2noc(-c3cccc4ccccc34)n2)nc1,active
11,CC(=O)c1c(C)nn(C(=O)N2CCOCC2)c1C,inactive
12,CCSc1nc(N)c(C#N)c(-c2ccco2)c1C#N,inactive
13,O=C(Nc1nc2ccccc2[nH]1)c1ccccc1F,active
14,CCOC(=O)CC1=CC(C)(CC(=O)OCC)C(C#N)(C#N)C(N)=C1C#N (centres undefined),inactive
15,NC(=O)c1ccccc1N/C=C/C(=O)c1ccc(Cl)cc1,inactive
16,O=C1CCCC/C1=C/Nc1ccc2c(c1)OCO2,inactive
17,Cc1ccc(C(=O)Nc2cccc(C(=O)N3CCN(C)CC3)c2)cc1,inactive
18,COc1ccccc1NC(=O)COc1ccc(CO)cc1Cl,inactive
19,O=C(NCCCN1CCOCC1)c1ccccc1,inactive
20,O=S(=O)(c1ccc(Br)cc1)N1CCCN(Cc2ccccc2F)CC1,inactive
21,O=C(/C=C/NNC(=O)c1ccccc1)c1ccccc1,inactive
22,CC(=O)NC(c1ccco1)c1ccc2cccnc2c1O (centres undefined),inactive
